# Measured values as given in the supplement of paper PMC10105736.
# Unmarked numbers belong to inactive results.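 How the source made its calls: active = MAPPIT score above the 99th percentile of random reference set scores in the same batch; inactive = at or below it.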
# B1: cpb (protein)
# chain: MSEMQMDCALDLMRRLPPQQIEKNLIDLIDLAPDLCEDLLSSVDQPLKIAKDKEHGKDYLLCDYNRDGDSYRSPWSNSYYPPLEDGQMPSERLRKLEIEANYAFDQYREMYYEGGVSSVYLWDLDHGFAAVILIKKAGDGSKMIRGCWDSIHVVEVQEKTTGRTAHYKLTSTAMLWLQTNKQGSGTMNLGGSLTRQQEQDANVSESSPHIANIGKMVEEMENKIRNTLNEIYFGKTKDIVNGLRSTQSLADQRQQAAMKQDLAAAILRRNVKPESN
# B2: Bin1 (protein)
# chain: MANVESMIVEEKTQVKQIDREKTCPMLLRVFCSTGRHHSVSEYMFGNVPTNELQIYTWQDATLHELTSLVRDVNPDTRKKGTYFDFAVVYPNFRSNHFQMREIGVTCTGQKGIDDNKTLAQAKFSIGDFLDISITPPNRLPPTARRQRPY
# B3: abs (protein)
# chain: MAHVKRYRRSSKSSEEGDLDNEDYVPYVPVKERKKQHMIKLGRIVQLVSETAQPKSSSENENEDDSQGAHDVETWGRKYNISLLDQHTELKKIAEAKKLSAVEKQLREEEKIMESIAQQKALMGVAELAKGIQYEQPIKTAWKPPRYIREMSEEEREAVRHELRILVEGETPSPPIRSFREMKFPKGILNGLAAKGIKNPTPIQVQGLPTVLAGRDLIGIAFTGSGKTLVFVLPVIMFALEQEYSLPFERNEGPYGLIICPSRELAKQTHEIIQHYSKHLQACGMPEIRSCLAMGGLPVSEALDVISRGVHIVVATPGRLMDMLDKKILTLDMCRYLCMDEADRMIDMGFEEDVRTIFSFFKGQRQTLLFSATMPKKIQNFARSALVKPVTINVGRAGAASMNVTQQVEYVKQEAKVVYLLDCLQKTAPPVLIFAEKKQDVDCIHEYLLLKGVEAVAIHGGKDQEERSRAVDAYRVGKKDVLVATDVASKGLDFPNVQHVINYDMPDDIENYVHRIGRTGRSNTKGLATTLINKTTEQSVLLDLKHLLIEGKQEVPDFLDELAPETEHQHLDLGDSHGCTYCGGLGHRITECPKLEAVQNKQASNIGRRDYLSNTAADY
# B4: mtTFB2 (protein)
# chain: MLPLRCSWSFARANYSTKKELVTRYSGDFPEKLLNRKQKVPTHMYIANSEAAARINQYLEPHFQSSGCDTVMELNSGAGYFTRHLLDRESQFRRIILLESMDHFMPKIQELHTLYPERVKVRQGDFVNLWKLVYMDKMDGGSRVADLLSDVPQKAFTDDINMLVFGAVGSYPFFKHLINSLIFQTSLFNLGRCEMILAMPPPIYIHLTCNNEIGYLIYRSTSVLFQILFEHKFIAKVPREDFLPQQMAYSPTKSSKLGKVQSINPEYLYLVKFTPRRNLHELCQSQDLPALWFFIKQNYVSRRNRIIPNLEKWVPGCGPRLIINPKSSESVTPIYPDELPKKLPQYSCQSTTMSTRNYYPGINIYTQFGDLLPSQILTLFSQFRQWPEYGESSFLASLENALLKLETANDEPNLEDGVTLPEEDDAEADEIIEEESPVPATTPVKRRRKASS
# B5: Gs1 (protein)
# chain: MALRVAGLFLKKELVAPATQQLRLLRTGNTTRSQFLANSPNTALDKSILQRYRNLETPANRVQATYLWIDGTGENIRLKDRVLDKVPSSVEDLPDWQYDGSSTYQAHGENSDTTLKPRAIYRDPFKPGKNDVIVLCDTYSADGKPTASNKRAAFQAAIDLISDQEPWFGIEQEYTLLDVDGRPFGWPENGFPAPQGPYYCGVGADRVYARDLVEAHVVACLYAGIDFAGTNAEVMPAQWEFQIGPAGIKACDDLWVSRYILQRIAEEYGVVVTFDPKPMEGQWNGAGAHTNFSTKEMRADGGIKAIEEAIEKLSKRHERHIKAYDPKEGKDNERRLVGRLETSSIDKFSWGVANRAVSVRVPRGVATAGKGYLEDRRPSSNCDPYAVCNAIVRTCLLNE
# B6: Wdr24 (protein)
# chain: MPDSVEDTSTISLRICLEGHANALALNKDNNQIALAGRSLLKVYSINSNGFTESCNMRGKNQNLSYSANDVAWSTLDSNLLATAATNGVVSVWDLSKFGRQKQLLVYNEHERTAHTVTFHSSEPNILISGSQDGTIKCFDIRSDKSINTYFCNSESVRDVKFSPHTQNIFSAVSENGTVQLWDMRKWDKCMVQFTAHYGPVYTCDWHPTRNWLATGSRDKQIKVWNMDGRPGLEHTIHTIAVVGRVKWRPERTYHIASCALVVDYSVHVWDIRRPYIPFASFNEHTNVTTGIAWQGSDSHCLLSISKDSTIYKHAFKDATRPALKANAQGASLGRFGDISFANKIKEYEPKTSGASNTKSSSFIRRKTNVAGSIQFHLDHSKMYKFMVNDTFSGYPLSESVSRPTQEHESFIGCARELVISGKKLSELCEHNAEVSKKYGKHNATTLWNFIKLFYGSNHFEPPFEHRSSFSNQKNPMNSRRATQVASDWPQQRTELGQDLNGNTPETAHEIDVANVDDDTLGSSGVEHPPTSSVILSETQIISEITFDNFELLRNGFIYVGPTECPKALAFPALHHDVQAARPQLDLKASDHEKSPPPHVPTVLKVSHVPPIPMWEPHKFVSDALMLMNDVGDVQTALTVLIALGEARKLLPIDDALVEHWFYTYVDQLHRYELWNEACEVINRSWLRSVQQLNQHSTAMHTNCGECGRPMGGKVGWYCDKCKSMQSAKCCVCGLIVRGVYAWCQGCSHGGHIEHLQKYFAKHSKCPKCGHLCAYS
# B7: dgt6 (protein)
# chain: MDRTIIAPWKAEEKEQSEKLHRKLQGLALVHPLPDELRKLIAWDMFLKPNQVAFVHVMHYLFRLLDPAEFKRRFFWPITDKKSEANFRSSTVEYLKHLNEKHQLHWANIKSYLVVMPGGMRFINFLLEFVGFVIQELIKQREKSLGLEAGTPNVSAKVMARQNAVMKEYASSYVVNLEENTALLRDKTQKIRRLMADLSADMGVPEEQLADDGFLDEFEATAALGVERVITQPTERKFDLEASLCGLKEAIDLFQVKQAENNQSKEAVEKALRGMRVLFDCDAVTEGDFYDPLGASKMDALLNGFNRISGTIAEQLDANDHYNESNAFVTTDLQALRVELSQSEVQLNNLLKKLNEPSKKDKGSANASGSARVQTLQPATPRFESVISSKFVSTPPIRIDMGGGGGRNAPVRLALQDDFNGKQFDALSNSLLAPAPPRSARKLKALDQSTGIDLNGTLNRSKINDPMQMLRTIHKNTSKVKAAPQANLSSLGSKWKQMQASFGFDEAPVPGAAVISPQTSPTDPSDPFTPLSGSECTRIERIPRTSENNTSLIAKSAAVIKVLEVSRNVLNLSTSPSGRLDALVPHTESHQQDVAPRLQLNDRTINDSLQLDPDFNIENDKNAFNVSHKFDFDQIGGEDDLQNISDSVLKDIIF
# B8: corto (protein)
# chain: MTMAACYANYDMSSLSHGMSALSALQQQQQQQQQQHSQTQQQHHHQQQQQHMYHAAVAAHQQQLLQQQQQQQHHRHHHQPANTSSSSNSRHSHAAATQTQVAAAVANSRQQQQQQQQQQQQQQQQQTASSNSNAAPAPSPQKDYSIPLHVDCSVEYELPNQPKPPAGQRVEPLLMIHPCYFRKMESQRRSPFVNNMHATARAVSSSSLSSGAALGGGGSGAAVATAPSSSAARRGARAATSAQQQQQQQQRYQQQQQQLRQQHQQMSQMSQQAHYPQQQSSLVRQHQQQQQQQQQQQRASSNQSQRQSQSQSQSQSHAANSAAAAAAQASIAAAAAGQWDQLAALAARTALTPHHMLHPHSHYAAKGSGGGAGGGKRDAMISGSYGQTAVASGKLQQSQVQQQQPQQQQQHCLPPPPWDATSMLMDRSPMATVPSNYQAGPDTNPMRLYSATPTAGAASGGSASVGGGGAVSGAGATGAVNTATDKLSGKYRQYLRSQRMHPYAAAASLNLAAAAAAAGQTSFVPFSSAATAVAATPTFQHLPQISCYNV
# B9: nos (protein)
# chain: MSQHFTSIFENLRFVTIKRSTNAQQQQQQQQQQLQQQQQQLQQQKAQTQQQNSRKIKTQATPTLNGNGLLSGNPNGGGGDSSPSHEVDHPGGAQGAQAAGGLPSSSGTPLRHHKRASISTASPPIRERRGTNTSIVVELDGSGSGSGSGGGGVGVGQGAGCPPSGSCTASGKSSRELSPSPKNQQQPRKMSQDYRSRAGSFMHLDDEGRSLLMRKPMRLKNIEGRPEVYDTLHCKGREILSCSKATCTSSIMNIGNAAVEARKSDLILEHAKDFLEQYFTSIKRTSSTAHETRWKQVRQSIETTGHYQLTETELIYGAKLAWRNSSRCIGRIQWSKLQVFDCRYVTTTSGMFEAICNHIKYATNKGNLRSAITIFPQRTDAKHDYRIWNNQLISYAGYKQADGKIIGDPMNVEFTEVCTKLGWKSKGSEWDILPLVVSANGHDPDYFDYPPELILEVPLTHPKFEWFSDLGLRWYALPAVSSMLFDVGGIQFTATTFSGWYMSTEIGSRNLCDTNRRNMLETVALKMQLDTRTPTSLWKDKAVVEMNIAVLHSYQSRNVTIVDHHTASESFMKHFENESKLRNGCPADWIWIVPPLSGSITPVFHQEMALYYLKPSFEYQDPAWRTHVWKKGRGESKGKKPRRKFNFKQIARAVKFTSKLFGRALSKRIKATVLYATETGKSEQYAKQLCELLGHAFNAQIYCMSDYDISSIEHEALLIVVASTFGNGDPPENGELFSQELYAMRVQESSEHGLQDSSIGSSKSFMKASSRQEFMKLPLQQVKRIDRWDSLRGSTSDTFTEETFGPLSNVRFAVFALGSSAYPNFCAFGQYVDNILGELGGERLLRVAYGDEMCGQEQSFRKWAPEVFKLACETFCLDPEESLSDASLALQNDSLTVNTVRLVPSANKGSLDSSLSKYHNKKVHCCKAKAKPHNLTRLSEGAKTTMLLEICAPGLEYEPGDHVGIFPANRTELVDGLLNRLVGVDNPDEVLQLQLLKEKQTSNGIFKCWEPHDKIPPDTLRNLLARFFDLTTPPSRQLLTLLAGFCEDTADKERLELLVNDSSAYEDWRHWRLPHLLDVLEEFPSCRPPAPLLLAQLTPLQPRFYSISSSPRRVSDEIHLTVAIVKYRCEDGQGDERYGVCSNYLSGLRADDELFMFVRSALGFHLPSDRSRPIILIGPGTGIAPFRSFWQEFQVLSDLDPTAKLPKMWLFFGCRNRDVDLYAEEKAELQKDQILDRVFLALSREQAIPKTYVQDLIEQEFDSLYQLIVQERGHIYVCGDVTMAEHVYQTIRKCIAGKEQKSEAEVETFLLTLRDESRYHEDIFGITLRTAEIHTKSRATARIRMASQP
# B10: rl (protein)
# chain: MEEFNSSGSVVNGTGSTEVPQSNAEVIRGQIFEVGPRYIKLAYIGEGAYGMVVSADDTLTNQRVAIKKISPFEHQTYCQRTLREITILTRFKHENIIDIRDILRVDSIDQMRDVYIVQCLMETDLYKLLKTQRLSNDHICYFLYQILRGLKYIHSANVLHRDLKPSNLLLNKTCDLKICDFGLARIADPEHDHTGFLTEYVATRWYRAPEIMLNSKGYTKSIDIWSVGCILAEMLSNRPIFPGKHYLDQLNHILGVLGSPSRDDLECIINEKARNYLESLPFKPNVPWAKLFPNADALALDLLGKMLTFNPHKRIPVEEALAHPYLEQYYDPGDEPVAEVPFRINMENDDISRDALKSLIFEETLKFKERQPDNAP
# B11: sun (protein)
# chain: MTAWRAAGITYIQYSNIAARILRESLKTGLRADAAKRDASHVKFTPWANGKPAQRQTQSES
# How the values were obtained:
# Experiment in all cases: MAPPIT interaction score (arbitrary units); higher = stronger binary interaction signal, active = hit call of the paper
# [1] = target: cpa; conditions: MAPPIT configuration: N-N; pair source set: Lit-BM-16
# [2] = target: bcd; conditions: MAPPIT configuration: N-N; pair source set: Lit-BM-16
# [3] = target: bru3; conditions: MAPPIT configuration: N-N; pair source set: DPIM
# [4] = target: abs; conditions: MAPPIT configuration: N-N; pair source set: DPIM
# [5] = target: cactin; conditions: MAPPIT configuration: N-N; pair source set: RRS
# [6] = target: cathD; conditions: MAPPIT configuration: N-N; pair source set: DPIM
# [7] = target: dgt4; conditions: MAPPIT configuration: N-N; pair source set: Lit-BM-16
# [8] = target: corto; conditions: pair source set: Lit-BM-16
# [9] = target: brat; conditions: MAPPIT configuration: N-N; pair source set: Lit-BM-16
# [10] = target: cic; conditions: pair source set: Lit-BM-16
# [11] = target: rl; conditions: MAPPIT configuration: N-N; pair source set: Curagen_high_conf
# [12] = target: alrm; conditions: MAPPIT configuration: N-N; pair source set: DPIM
# 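Further: HEK293T cells with Epo stimulation, STAT-responsive firefly luciferase reporter, fold induction versus unstimulated cells divided by the larger fold induction of two negative controls lacking either bait or prey.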
binder,measurement,setting,value
B1,MAPPIT interaction score,[1],3.35 (active)
B2,MAPPIT interaction score,[2],-0.341
B3,MAPPIT interaction score,[3],-0.236
B4,MAPPIT interaction score,[4],2
B5,MAPPIT interaction score,[5],-0.185
B6,MAPPIT interaction score,[6],-0.0301
B7,MAPPIT interaction score,[7],4.71 (active)
B8,MAPPIT interaction score,[8]; MAPPIT configuration: N-C,0.538
same,MAPPIT interaction score,[8]; MAPPIT configuration: N-N,0.215
B9,MAPPIT interaction score,[9],-0.851
B10,MAPPIT interaction score,[10]; MAPPIT configuration: N-C,0.149
same,MAPPIT interaction score,[10]; MAPPIT configuration: N-N,0.776
same,MAPPIT interaction score,[11],0.844
B11,MAPPIT interaction score,[12],-0.31
